An excerpt weighted towards active compounds, which were near 7.6% of everything screened.
RORgamma inh = inhibitors of mouse ROR gamma transcriptional activity; P51450; Drosophila S2 Gal4-RORgamma UAS-luciferase reporter, 20 h; Potency, µM (series often up to 53.6 µM), hits mostly inhibitors; 310,000 tested, 5.4% active; further: nearly all actives have a fitted effect of over 60% in size
Target sequence (P51450 whole entry, looked up, the tested form may be a part): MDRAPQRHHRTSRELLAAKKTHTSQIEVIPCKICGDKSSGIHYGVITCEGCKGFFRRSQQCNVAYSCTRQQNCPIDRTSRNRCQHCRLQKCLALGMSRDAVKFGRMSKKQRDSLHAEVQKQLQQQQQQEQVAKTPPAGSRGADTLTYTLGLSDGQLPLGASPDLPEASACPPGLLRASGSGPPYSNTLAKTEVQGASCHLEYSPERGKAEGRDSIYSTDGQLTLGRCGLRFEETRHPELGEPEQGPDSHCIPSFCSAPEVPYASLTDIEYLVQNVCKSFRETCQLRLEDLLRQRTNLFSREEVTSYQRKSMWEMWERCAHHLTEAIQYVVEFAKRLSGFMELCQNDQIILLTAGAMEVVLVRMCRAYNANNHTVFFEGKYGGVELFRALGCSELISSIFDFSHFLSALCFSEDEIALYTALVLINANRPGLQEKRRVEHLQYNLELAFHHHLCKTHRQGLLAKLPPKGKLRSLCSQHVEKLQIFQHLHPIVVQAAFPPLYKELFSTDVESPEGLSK
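In this cell-based reporter format, copper sulfate (700 uM final) drives Gal4–ROR gamma fusion expression from a metallothionein promoter in Drosophila Schneider cells; compounds preincubated 1 hr, reporter read after 20 hr at ambient temperature.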
p53 reactivator = restores transcriptional activity of mutant p53; H1299 p53-A138V BP100-luciferase reporter, luminescence, 24 h; Potency, µM (doses to about 92.2 µM), usual class: activators; 320,000 tested, 0.063% active; AID 504706; further: nearly all actives have a fitted effect of over 45% in size
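H1299 (p53-null), stable ts p53-A138V + BP100-Luc; 1000 cells/well, Opti-MEM/10% FBS; cpd 4 pt, 1:5; 24 h, 37 deg C, 5% CO2; detection reagent 10 min RT; luminescence.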
BRCA1 expr up = BRCA1 expression activation | 380,000 tested, 1.1% active | MCF7-BRCA1-FFLuc reporter, luminescence, 48 h; response scale: scaled: vehicle 0%, 10 µM genistein 100% | Potency, µM (top dose mostly 46.1 µM), hits mostly activators; further: nearly all actives have a fitted effect of over 80% in size
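Activators of BRCA1 expression were detected as increased firefly luciferase luminescence in engineered MCF7 cells after 48 h compound incubation. Signals were scaled to genistein 10 microM as full activation.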
Giardia kill = kills Giardia lamblia; Giardia lamblia trophozoite viability; activity change, % at 7.66 µM, hits read low; 340,000 tested, 0.15% active; AID 540267; in the data active means activity change below about -80%; inconclusive means between about -30% and that limit;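 further: parasites exposed to compound for two days anaerobically before the ATP read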
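Each well holds 100 Giardia trophozoites and compound. After two days (48 hrs) at 37 deg C in anaerobic conditions, ATP is quantified by luminescence.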
ELG1 repair inh = ELG1-dependent DNA repair inhibition; HEK293T ELG1-luciferase reporter, luminescence, 16 h; DNA damage induced by 5-fluorouridine; Potency, µM (highest dose often 46.1 µM), actives largely listed as inhibitors; 330,000 tested, 2.3% active; AID 504467; further: nearly all actives have a fitted effect of over 55% in size
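Step one: seed 2,000 cells per well. Step two: pin-transfer compound or DMSO alongside 5-fluorouridine. Step three: incubate 16 hr, 37 °C, 5% CO2. Step four: add ONE-Glo, wait 30 min, read luminescence.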
VP16 counter = counter-screen for ROR gamma inhibitors: Gal4-VP16 reporter; Drosophila S2 Gal4-VP16 UAS-luciferase, luminescence, 20 h; Potency, µM (titrated, usually from 53.6 µM), most hits filed as inhibitors; 310,000 tested, 3.5% active; AID 2546;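 further: Gal4-VP16 expression switched on by copper sulfate through the metallothionein promoter; nearly all actives have a fitted effect of over 50% in size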
Large screens that a line does not name were inactive. Unless noted, the call rests on the fitted dose curve; in most records, active means well fitted curve in the direction sought with a large enough effect; inconclusive means small, poorly fitted or top-dose-only effect, or another doubt; inactive means no such curve, though single readings can be large; an effect the other way counts as inactive or inconclusive.

O=C(CN(Cc1ccccc1)C(=O)CNS(=O)(=O)c1ccc(Cl)cc1)NCC1CCCO1 (centres undefined)	none
Cc1sc(N/N=C/C=C/c2ccccc2)nc1-c1ccccc1	RORgamma inh 3.5µM, VP16 counter inconclusive
O=C(CNCc1ccccn1)Nc1cc(S(=O)(=O)N2CCCCC2)ccc1Cl	ELG1 repair inh inconclusive
Cc1c(C)c2ccc(OCC(=O)NC(Cc3c[nH]c4ccc(O)cc34)C(=O)O)c(C)c2oc1=O (centres undefined)	none (no result: p53 reactivator)
CC(C)CC(=O)Nc1ccccc1N1CCCC1	none
COc1ccc(CNc2ccc([N+](=O)[O-])cn2)cc1	RORgamma inh inconclusive, p53 reactivator inconclusive, BRCA1 expr up 10µM, Giardia kill inconclusive, ELG1 repair inh inconclusive
CC(=O)NC12CC3CC(C1)CC(C(=O)Nc1nc4c(C)cccc4s1)(C3)C2	none
CCNC(=O)Oc1ccc(-c2csnn2)cc1	Giardia kill inconclusive
Cc1ccc(NCc2nc3ccccc3n2C)c(C)c1	RORgamma inh 13µM, ELG1 repair inh inconclusive, VP16 counter 10µM
CC(C)C(=O)N(Cc1ccc(F)cc1)Cc1nc2ccccc2c(=O)[nH]1	RORgamma inh 11µM
CCS(=O)(=O)N1Cc2ccccc2CC1C(=O)Nc1cccc(C)c1 (centres undefined)	BRCA1 expr up 5.01µM, ELG1 repair inh inconclusive
O=C(Nc1nnc(-c2ccco2)o1)c1ccc(S(=O)(=O)N2CCCC2)cc1	ELG1 repair inh inconclusive
C/C(CC1CC(C)OC1=O)=N\NC(N)=S (centres undefined)	RORgamma inh 8.91µM, Giardia kill inconclusive, VP16 counter inconclusive
Cc1c(-c2ccccc2)n[nH]c1C(=O)NN	BRCA1 expr up inconclusive, ELG1 repair inh inconclusive
COC(=O)[C@@H]1[C@@H](C#N)C2(c3ccccc3-c3ccccc32)N(c2ccc(Cl)cc2)N1C#N	RORgamma inh 16µM, VP16 counter 10µM
CCN(CCNC(=O)C1CCN(S(=O)(=O)c2c(C)noc2C)CC1)c1ccccc1	none
Cc1ccc(C(=O)N2CC(C)SC2=Nc2cccc(S(=O)(=O)N(C)C)c2)cc1 (centres undefined)	RORgamma inh inconclusive
CCOC(=O)C1=C(C)N(CCCC(=O)O)C(=O)NC1c1ccc(Cl)cc1Cl (centres undefined)	none (no result: p53 reactivator)
C/C(=N/Nc1ccc(F)cc1)c1ccc(Cl)s1	none
Cn1c(CCC(=O)Nc2ccc(F)cc2)nc2cc(S(=O)(=O)N3CCOCC3)ccc21	none (no result: RORgamma inh, VP16 counter)
CCOC(=O)CN(C(=O)COc1nc(-c2ccccc2)cc(C)c1C#N)c1ccccc1C	ELG1 repair inh 21µM
CCN1C=C(Cc2ccc(OC)cc2)C2=C(C1)C(c1ccc(OC)cc1)C(C#N)=C(N)O2 (centres undefined)	ELG1 repair inh 20.6µM
Cc1cc(/C=C2\C(=O)NN(c3ccccc3)C2=O)c(C)n1-c1ccccc1O	BRCA1 expr up 10µM, ELG1 repair inh inconclusive
Cc1ccc(C)c(N2CCN(C(=O)C34CC5CC(C3)CC(n3nnc(C)n3)(C5)C4)CC2)c1	ELG1 repair inh 21µM
c1cc2nnnn2nc1N1CCCCC1	ELG1 repair inh inconclusive
CCOc1nc(NCCO)nc(Nc2ccc([N+](=O)[O-])cc2)n1	ELG1 repair inh 10.3µM
COc1ccccc1-n1c(SCC(=O)N2CCCCC2)nnc1-c1ccccc1O	RORgamma inh inconclusive
O=C(c1cnn2c(C(F)(F)F)cc(-c3cccs3)nc12)N1CCN(C(c2ccccc2)c2ccccc2)CC1	RORgamma inh inconclusive, ELG1 repair inh 5.8µM
CC1=NN(c2nc(-c3ccc(C)cc3)cs2)C(=O)C1N=Nc1ccc2ccccc2c1 (centres undefined)	none
CN(CC1CCCO1)S(=O)(=O)c1ccc(C(=O)N2CCN(c3ccccc3)CC2)cc1 (centres undefined)	ELG1 repair inh 23.1µM
CCOc1ccc(C(=O)Nc2cccc(C)n2)cc1	RORgamma inh 8.9µM, BRCA1 expr up inconclusive, ELG1 repair inh inconclusive, VP16 counter inconclusive
Cc1cc([N+](=O)[O-])nn1Cc1noc(C(=O)NCCc2ccccn2)n1	none
COc1cccc(C(=O)N(c2ccccc2)C2C=CS(=O)(=O)C2)c1 (centres undefined)	none
COc1ccccc1NC(=O)C1=C(C)Nc2nnnn2C1c1ccncc1 (centres undefined)	none
Cc1cc(Cl)c2oc(C(=O)NCCN3CCCCC3CO)c(C)c2c1 (centres undefined)	none
COc1cccc(C(O)c2nc(-c3ccc(Cl)cc3)cs2)c1 (centres undefined)	none (no result: RORgamma inh, p53 reactivator, Giardia kill, ELG1 repair inh, VP16 counter)
Cc1c(C(=O)O)c(O)cc2c1C(=O)c1c(O)c([C@@H]3O[C@H](CO)[C@@H](O)[C@H](O)[C@H]3O)c(O)c(O)c1C2=O	none (no result: RORgamma inh, VP16 counter)
CCCCOc1ncnc2c1[nH]c1ccc(F)cc12	RORgamma inh inconclusive, ELG1 repair inh inconclusive, VP16 counter 7.94µM
CC(=O)c1ccc(-c2ccc(/C=C(/Sc3n[nH]c(C)n3)C(=O)O)o2)cc1	RORgamma inh 5.6µM, Giardia kill inconclusive, VP16 counter inconclusive
COc1ccc(/C(C)=N/NC(=O)CNC(=O)c2ccco2)cc1	none
Cc1nc(NCc2ccccc2)c2nc(-c3ccccc3)n(CC(C)(C)CN(C)C)c2n1	RORgamma inh 14µM (no result: p53 reactivator, BRCA1 expr up, Giardia kill, ELG1 repair inh)
CC(=O)NCc1c(I)c(NC(C)=O)c(I)c(C(=O)O)c1I	none (no result: p53 reactivator, BRCA1 expr up, Giardia kill, ELG1 repair inh)
CCCc1nc2ccccc2n1CCc1ccccc1	RORgamma inh 7.1µM
O=C(/C=C/c1cccc(Cl)c1)Nc1ncccn1	p53 reactivator inconclusive, ELG1 repair inh inconclusive
CC(=O)Nc1cc(C(F)(F)F)ccc1Oc1cccc(Br)c1	RORgamma inh inconclusive, VP16 counter 13µM
CCCCCCCCCCOC(=O)NC1CCS(=O)(=O)C1 (centres undefined)	RORgamma inh inconclusive, ELG1 repair inh 23µM, VP16 counter inconclusive
Cc1nc(C(C)NC(=O)c2cc(COc3ccc(C)c(C)c3)on2)c(C)s1 (centres undefined)	p53 reactivator inconclusive, BRCA1 expr up 5.6µM, ELG1 repair inh inconclusive, VP16 counter inconclusive
NS(=O)(=O)c1ccc(NC(=S)Nc2nn(Cc3ccc(Cl)cc3Cl)cc2Cl)cc1	RORgamma inh 6.31µM, ELG1 repair inh inconclusive, VP16 counter 6.31µM
COc1ccc(-c2cc(C)nc(SCC(=O)c3cccc([N+](=O)[O-])c3)n2)cc1	ELG1 repair inh 20.6µM
COC(=O)Nc1ccc(S(=O)(=O)Nc2ccc(C(=O)O)cc2)cc1	none
COc1ccc(-c2[nH]ncc2/C=C(/C#N)C(=O)NC2CCCCCC2)cc1	ELG1 repair inh 18µM, VP16 counter inconclusive
CCOC(=O)c1ccc(COC(=O)c2ccc3c(c2)-c2ccccc2C3=O)cc1	none

Screening results as filed in PubChem BioAssay.
